How the values were obtained:
Experiment in all cases: log2 ratio of Biotin-Ahx-Ub-VS probe labelling (fragment/DMSO); higher = less target engagement (more negative = stronger competition), active = hit call of the paper (q ≤ 0.05, log2 ratio ≤ -1)
Details in all cases: compound concentration: 200 uM; treatment time: 3 h
USP9X = USP9X (UniProt Q93008)
Outline: (§1)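 HEK293T lysate (495 µg per sample, in Tris/CHAPS/IGEPAL buffer with protease inhibitors) was exposed in triplicate for 3 h to fragment at 200 µM or to vehicle, then to Biotin-Ahx-Ub-VS at 0.5 µM final for 1 h. Labelled DUBs were enriched on NeutrAvidin, digested with LysC and trypsin, and analysed by diaPASEF LC-MS/MS. Spectronaut label-free quantities were normalised to the global median, and values are average log2 ratios of fragment over vehicle from an unpaired t-test. Only proteins with ≥2 unique peptides were used.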

UniProt O00487 = target: UniProt O00487
UniProt O00487, sequence (O00487 whole entry): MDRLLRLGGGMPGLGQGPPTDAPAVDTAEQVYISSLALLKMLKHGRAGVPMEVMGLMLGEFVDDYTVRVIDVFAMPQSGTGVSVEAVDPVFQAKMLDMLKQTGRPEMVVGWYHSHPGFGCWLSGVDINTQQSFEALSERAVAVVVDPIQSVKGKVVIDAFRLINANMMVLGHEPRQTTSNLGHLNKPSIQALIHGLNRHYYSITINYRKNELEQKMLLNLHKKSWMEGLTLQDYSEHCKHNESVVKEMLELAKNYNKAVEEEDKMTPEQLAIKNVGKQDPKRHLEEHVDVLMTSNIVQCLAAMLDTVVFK
Outline: as §1

UniProt O00507 = target: UniProt O00507
Outline: as §1

UniProt P51784 = target: UniProt P51784
UniProt P51784, sequence (P51784 whole entry): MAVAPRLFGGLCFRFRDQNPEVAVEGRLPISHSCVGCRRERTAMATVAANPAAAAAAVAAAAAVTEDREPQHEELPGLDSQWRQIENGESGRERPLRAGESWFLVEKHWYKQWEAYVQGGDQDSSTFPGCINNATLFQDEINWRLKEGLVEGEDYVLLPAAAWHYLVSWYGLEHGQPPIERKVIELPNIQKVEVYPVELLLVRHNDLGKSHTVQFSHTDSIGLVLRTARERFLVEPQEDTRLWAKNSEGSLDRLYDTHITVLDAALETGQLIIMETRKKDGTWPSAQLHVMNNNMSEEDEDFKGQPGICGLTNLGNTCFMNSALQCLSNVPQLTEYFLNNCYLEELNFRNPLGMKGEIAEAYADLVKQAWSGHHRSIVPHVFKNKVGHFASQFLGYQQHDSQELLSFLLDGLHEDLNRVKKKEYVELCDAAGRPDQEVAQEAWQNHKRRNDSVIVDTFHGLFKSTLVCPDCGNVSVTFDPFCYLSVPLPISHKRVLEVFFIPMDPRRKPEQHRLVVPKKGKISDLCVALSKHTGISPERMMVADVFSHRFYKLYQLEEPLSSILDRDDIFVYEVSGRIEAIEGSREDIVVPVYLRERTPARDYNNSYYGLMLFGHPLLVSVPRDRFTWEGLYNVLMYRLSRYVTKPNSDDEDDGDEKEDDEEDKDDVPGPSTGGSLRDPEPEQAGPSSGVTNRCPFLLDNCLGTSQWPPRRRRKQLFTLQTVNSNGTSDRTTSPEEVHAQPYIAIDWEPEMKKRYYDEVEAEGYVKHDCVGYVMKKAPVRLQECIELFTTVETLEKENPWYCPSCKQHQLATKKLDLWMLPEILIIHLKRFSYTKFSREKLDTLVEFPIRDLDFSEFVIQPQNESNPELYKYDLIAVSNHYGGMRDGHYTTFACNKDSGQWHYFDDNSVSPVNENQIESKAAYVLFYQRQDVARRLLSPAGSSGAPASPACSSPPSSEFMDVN
Outline: as §1

UniProt Q5T2D3 = target: T1, UniProt Q5T2D3
T1 sequence (whole entry): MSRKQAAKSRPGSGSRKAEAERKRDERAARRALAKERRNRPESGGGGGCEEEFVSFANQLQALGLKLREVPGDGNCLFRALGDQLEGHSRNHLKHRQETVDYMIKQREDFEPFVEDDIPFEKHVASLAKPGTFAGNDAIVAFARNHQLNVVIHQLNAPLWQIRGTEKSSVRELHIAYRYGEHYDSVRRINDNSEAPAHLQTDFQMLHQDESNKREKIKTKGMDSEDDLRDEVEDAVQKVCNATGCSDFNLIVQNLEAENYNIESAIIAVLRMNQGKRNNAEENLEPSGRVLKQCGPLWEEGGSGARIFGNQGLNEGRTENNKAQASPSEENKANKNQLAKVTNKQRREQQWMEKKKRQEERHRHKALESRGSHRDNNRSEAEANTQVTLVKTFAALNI
Outline: as §1

UniProt Q8TE49 = target: T2, UniProt Q8TE49
T2 sequence (whole entry): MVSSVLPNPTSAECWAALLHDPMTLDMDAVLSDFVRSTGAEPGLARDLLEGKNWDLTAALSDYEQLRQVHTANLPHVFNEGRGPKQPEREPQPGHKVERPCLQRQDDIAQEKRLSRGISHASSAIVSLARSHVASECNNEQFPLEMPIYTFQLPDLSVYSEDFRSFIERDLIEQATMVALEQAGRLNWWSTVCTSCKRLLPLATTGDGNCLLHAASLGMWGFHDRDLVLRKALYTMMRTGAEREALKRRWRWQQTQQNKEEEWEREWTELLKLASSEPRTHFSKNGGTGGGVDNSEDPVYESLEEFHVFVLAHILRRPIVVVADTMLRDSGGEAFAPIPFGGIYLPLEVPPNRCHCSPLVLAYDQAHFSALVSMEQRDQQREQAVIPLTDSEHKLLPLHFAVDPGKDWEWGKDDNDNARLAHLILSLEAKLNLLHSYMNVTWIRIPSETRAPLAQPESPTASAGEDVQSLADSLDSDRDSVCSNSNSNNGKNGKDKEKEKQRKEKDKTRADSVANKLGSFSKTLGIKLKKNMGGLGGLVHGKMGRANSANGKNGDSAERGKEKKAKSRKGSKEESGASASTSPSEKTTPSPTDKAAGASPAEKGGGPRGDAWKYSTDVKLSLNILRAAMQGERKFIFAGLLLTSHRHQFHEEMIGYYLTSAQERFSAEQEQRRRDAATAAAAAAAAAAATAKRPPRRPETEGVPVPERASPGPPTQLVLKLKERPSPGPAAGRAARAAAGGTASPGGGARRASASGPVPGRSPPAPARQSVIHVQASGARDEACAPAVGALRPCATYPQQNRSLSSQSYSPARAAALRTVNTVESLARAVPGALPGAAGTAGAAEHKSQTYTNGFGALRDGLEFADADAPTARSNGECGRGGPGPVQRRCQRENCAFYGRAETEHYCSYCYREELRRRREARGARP
Outline: as §1

UniProt Q9P2H5 = target: T3, UniProt Q9P2H5
T3 sequence (whole entry): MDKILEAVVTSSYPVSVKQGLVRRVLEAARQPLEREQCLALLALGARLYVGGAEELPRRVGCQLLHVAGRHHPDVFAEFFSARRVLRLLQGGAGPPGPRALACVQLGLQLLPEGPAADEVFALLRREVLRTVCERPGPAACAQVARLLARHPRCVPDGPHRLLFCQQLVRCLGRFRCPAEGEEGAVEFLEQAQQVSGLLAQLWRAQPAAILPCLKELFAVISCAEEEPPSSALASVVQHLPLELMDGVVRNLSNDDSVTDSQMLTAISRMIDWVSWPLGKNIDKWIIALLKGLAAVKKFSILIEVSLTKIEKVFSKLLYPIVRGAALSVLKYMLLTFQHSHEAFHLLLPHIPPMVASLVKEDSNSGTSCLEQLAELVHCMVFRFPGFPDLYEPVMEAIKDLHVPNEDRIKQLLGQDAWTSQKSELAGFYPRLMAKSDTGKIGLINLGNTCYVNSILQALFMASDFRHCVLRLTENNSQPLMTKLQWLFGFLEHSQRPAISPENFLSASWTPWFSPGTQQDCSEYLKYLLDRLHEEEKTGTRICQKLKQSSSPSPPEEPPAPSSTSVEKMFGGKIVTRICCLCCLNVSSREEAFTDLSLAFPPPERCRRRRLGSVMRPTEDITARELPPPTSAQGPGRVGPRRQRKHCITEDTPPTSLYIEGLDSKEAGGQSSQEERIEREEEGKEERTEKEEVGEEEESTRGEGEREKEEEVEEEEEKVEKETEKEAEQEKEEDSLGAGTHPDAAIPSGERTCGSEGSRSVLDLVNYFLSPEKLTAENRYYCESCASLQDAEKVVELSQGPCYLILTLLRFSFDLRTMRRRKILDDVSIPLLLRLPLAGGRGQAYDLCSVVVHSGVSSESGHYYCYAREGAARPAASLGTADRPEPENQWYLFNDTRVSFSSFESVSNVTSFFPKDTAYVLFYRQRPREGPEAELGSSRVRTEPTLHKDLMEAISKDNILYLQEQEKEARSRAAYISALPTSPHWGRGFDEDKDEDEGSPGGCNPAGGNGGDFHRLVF
Outline: as §1

UniProt Q9UGI0 = target: T4, UniProt Q9UGI0
T4 sequence (whole entry): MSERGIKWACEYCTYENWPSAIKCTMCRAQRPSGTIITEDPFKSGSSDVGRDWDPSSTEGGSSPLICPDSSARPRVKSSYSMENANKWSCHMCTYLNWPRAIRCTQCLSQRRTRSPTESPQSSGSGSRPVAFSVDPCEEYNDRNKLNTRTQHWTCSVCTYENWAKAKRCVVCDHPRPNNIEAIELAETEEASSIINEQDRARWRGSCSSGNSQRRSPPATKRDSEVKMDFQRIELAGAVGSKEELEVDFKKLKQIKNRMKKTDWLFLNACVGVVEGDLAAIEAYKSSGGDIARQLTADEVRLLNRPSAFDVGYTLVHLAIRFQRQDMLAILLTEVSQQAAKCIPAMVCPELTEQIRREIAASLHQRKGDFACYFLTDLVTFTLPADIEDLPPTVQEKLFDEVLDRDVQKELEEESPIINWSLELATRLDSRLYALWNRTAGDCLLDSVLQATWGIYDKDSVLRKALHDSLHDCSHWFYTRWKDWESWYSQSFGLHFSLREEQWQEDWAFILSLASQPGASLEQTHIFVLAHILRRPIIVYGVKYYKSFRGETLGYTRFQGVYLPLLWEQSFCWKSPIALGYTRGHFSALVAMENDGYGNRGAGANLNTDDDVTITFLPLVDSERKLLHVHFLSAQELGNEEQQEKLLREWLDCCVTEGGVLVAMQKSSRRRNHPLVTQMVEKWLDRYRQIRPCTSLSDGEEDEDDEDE
Outline: as §1

YOD1 = target: T5, YOD1 (UniProt Q5VVQ6)
T5 sequence (whole entry): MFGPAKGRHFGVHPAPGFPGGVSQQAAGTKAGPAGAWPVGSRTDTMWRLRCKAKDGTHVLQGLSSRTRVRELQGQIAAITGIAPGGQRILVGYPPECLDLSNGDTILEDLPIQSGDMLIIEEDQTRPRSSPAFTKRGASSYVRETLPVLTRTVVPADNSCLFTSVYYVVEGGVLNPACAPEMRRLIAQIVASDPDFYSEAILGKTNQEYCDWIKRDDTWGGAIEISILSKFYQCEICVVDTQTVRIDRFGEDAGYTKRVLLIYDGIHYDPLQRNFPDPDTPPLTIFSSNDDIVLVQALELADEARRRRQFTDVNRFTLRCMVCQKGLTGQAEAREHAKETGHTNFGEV
Outline: as §1

Measured: log2 ratio of Biotin-Ahx-Ub-VS probe labelling

USP9X, sequence (Q93008 whole entry, the tested form may be a part): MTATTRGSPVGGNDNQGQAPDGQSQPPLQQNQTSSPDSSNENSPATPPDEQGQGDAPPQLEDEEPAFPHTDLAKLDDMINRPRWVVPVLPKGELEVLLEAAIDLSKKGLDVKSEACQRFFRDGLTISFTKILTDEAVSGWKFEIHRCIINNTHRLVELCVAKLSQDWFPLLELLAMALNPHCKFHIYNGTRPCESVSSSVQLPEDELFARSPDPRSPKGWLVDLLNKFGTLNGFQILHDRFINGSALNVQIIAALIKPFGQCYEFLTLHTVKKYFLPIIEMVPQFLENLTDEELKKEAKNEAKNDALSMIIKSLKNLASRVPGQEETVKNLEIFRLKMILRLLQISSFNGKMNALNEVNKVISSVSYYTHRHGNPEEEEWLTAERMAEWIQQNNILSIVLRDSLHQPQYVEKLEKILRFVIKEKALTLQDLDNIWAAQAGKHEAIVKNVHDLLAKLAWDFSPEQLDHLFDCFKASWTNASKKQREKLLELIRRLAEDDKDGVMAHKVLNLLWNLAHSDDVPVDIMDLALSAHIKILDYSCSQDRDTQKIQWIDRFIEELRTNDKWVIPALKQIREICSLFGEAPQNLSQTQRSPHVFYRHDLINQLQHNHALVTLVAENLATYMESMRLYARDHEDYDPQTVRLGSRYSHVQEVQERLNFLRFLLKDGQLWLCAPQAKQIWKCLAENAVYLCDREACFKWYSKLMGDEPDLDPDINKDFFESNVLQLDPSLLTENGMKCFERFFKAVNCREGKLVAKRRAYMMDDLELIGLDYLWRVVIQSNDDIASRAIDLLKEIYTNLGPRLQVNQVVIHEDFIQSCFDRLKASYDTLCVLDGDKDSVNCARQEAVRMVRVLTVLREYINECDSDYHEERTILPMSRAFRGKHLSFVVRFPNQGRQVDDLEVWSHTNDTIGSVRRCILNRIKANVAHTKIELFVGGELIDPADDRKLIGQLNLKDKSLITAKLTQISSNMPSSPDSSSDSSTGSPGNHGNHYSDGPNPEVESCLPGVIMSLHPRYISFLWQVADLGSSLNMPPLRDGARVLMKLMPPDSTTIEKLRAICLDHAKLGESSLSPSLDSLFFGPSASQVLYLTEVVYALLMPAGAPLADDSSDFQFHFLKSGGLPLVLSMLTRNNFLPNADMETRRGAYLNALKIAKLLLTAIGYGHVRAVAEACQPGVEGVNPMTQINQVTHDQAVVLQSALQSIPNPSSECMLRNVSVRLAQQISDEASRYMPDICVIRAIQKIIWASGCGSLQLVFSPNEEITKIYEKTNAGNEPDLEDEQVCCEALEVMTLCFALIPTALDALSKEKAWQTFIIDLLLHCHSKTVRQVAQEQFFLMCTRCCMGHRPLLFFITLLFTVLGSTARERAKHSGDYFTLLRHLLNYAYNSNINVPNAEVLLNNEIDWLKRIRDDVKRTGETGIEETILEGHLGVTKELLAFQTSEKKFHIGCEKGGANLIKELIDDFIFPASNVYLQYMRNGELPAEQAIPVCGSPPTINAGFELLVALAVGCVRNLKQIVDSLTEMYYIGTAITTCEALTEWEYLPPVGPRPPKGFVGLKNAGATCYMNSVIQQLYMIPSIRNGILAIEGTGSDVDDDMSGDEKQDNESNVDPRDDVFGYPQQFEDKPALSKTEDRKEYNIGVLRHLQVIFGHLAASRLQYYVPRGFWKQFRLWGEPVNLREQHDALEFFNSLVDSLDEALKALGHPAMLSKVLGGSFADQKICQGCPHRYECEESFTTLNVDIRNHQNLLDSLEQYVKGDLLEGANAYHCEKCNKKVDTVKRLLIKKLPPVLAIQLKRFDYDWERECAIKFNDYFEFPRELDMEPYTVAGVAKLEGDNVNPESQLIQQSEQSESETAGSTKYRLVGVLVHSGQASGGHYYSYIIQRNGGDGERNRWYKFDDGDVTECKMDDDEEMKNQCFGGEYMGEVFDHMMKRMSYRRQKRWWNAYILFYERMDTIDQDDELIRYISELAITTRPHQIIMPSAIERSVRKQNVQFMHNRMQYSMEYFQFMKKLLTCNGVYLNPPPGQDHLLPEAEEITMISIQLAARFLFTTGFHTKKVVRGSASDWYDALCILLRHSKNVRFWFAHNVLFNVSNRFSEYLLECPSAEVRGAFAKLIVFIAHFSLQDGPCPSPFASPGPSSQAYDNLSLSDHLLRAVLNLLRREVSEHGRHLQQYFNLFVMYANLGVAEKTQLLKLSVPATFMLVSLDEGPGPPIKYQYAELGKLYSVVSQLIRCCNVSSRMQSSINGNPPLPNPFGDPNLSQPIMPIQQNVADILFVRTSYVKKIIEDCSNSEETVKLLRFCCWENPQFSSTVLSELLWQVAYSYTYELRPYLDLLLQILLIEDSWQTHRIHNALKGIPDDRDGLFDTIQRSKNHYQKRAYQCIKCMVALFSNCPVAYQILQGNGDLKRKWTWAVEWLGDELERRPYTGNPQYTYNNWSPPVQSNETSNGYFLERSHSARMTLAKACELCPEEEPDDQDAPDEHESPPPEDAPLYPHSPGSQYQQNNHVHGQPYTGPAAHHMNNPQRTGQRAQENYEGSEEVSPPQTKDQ

O=C(CCl)NC1CCCCNC1=O (centres undefined)
inactive: USP9X -0.297 | UniProt O00487 -0.13 | UniProt O00507 -0.323 | UniProt P51784 -0.117 | UniProt Q5T2D3 -0.329 | UniProt Q8TE49 -0.574 | UniProt Q9P2H5 -0.277 | UniProt Q9UGI0 -0.309 | YOD1 -0.218

Source: the supplement of paper PMC11732987, “Enantioselective OTUD7B fragment discovery through chemoproteomics screening and high-throughput optimisation” (Communications Chemistry, 2025)
